Among the test systems are DU-145 prostate; K-562 leukemia; MALME-3M melanoma; MDA-MB-231 breast; RXF 393 renal; SF-268 CNS; SF-295 CNS; SF-539 CNS; UACC-257 melanoma; M14 melanoma.
Common to all, as to test: NCI-60 one-dose screen, 48 h (100 = growth as untreated, 0 = no growth, -100 = all killed)
What all share (details): 10 µM

About 83,000 compounds went through this panel and 20% of them were active in at least one assay; those are over-represented in the sample as a whole.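 48-hour exposure, single concentration, 96-well plates; percent growth endpoint where 0 means no net growth. Active: below 10.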 Unmarked numbers belong to inactive results. Calls of active or inactive are those of the source.

`CCCCCc1cc[n+](CC(=O)c2ccc(Cl)cc2)cc1`: the growth in the assay with DU-145 prostate was 95.2%; in the assay with K-562 leukemia, 90.7%; with MALME-3M melanoma it was 89.8%; in the assay on MDA-MB-231 breast, 76.6%; in the assay on RXF 393 renal, 95.6%; with SF-268 CNS it was 84.7%. The growth in the assay with SF-295 CNS was 94%; in the assay with SF-539 CNS it was 93.9%; with UACC-257 melanoma, 97.5%; in the assay on M14 melanoma it was 85.9%.
For the compound `COc1ccc(-c2oncc2-c2cc(OC)c3c(c2)OCO3)cc1`, the growth is 34.2% in the assay with DU-145 prostate; 13.8% with K-562 leukemia; 52.4% in the assay on MALME-3M melanoma; 54.1% in the assay with MDA-MB-231 breast; 17.4% with RXF 393 renal; 50.2% with SF-268 CNS. In addition, the growth in the assay with SF-295 CNS was 12.3%; in the assay with SF-539 CNS it was -16% (active); with UACC-257 melanoma, 45.1%; with M14 melanoma, 13.1%.
For the compound `Cc1c(C(=O)N[C@H](CO)Cc2ccccc2)[nH]c2ccc(Cl)cc2c1=O`, the growth with DU-145 prostate is 110%; with K-562 leukemia, 95.5%; in the assay on MALME-3M melanoma it was 104%; in the assay on MDA-MB-231 breast, 115%; in the assay on RXF 393 renal it was 122%; with SF-268 CNS, 104%. Besides, the growth in the assay on SF-295 CNS was 98.2%; with SF-539 CNS it was 98.9%; in the assay on UACC-257 melanoma, 108%; in the assay with M14 melanoma it was 98.2%.
In the case of `Cc1ccc(-n2nnc3c(sc4ccccc43)c2=O)cc1`, the growth was 33.7% with DU-145 prostate; 80.3% in the assay with K-562 leukemia; 68.1% with MALME-3M melanoma; 40.9% in the assay with MDA-MB-231 breast; 59.9% with RXF 393 renal; 39.8% in the assay on SF-268 CNS. Besides, the growth in the assay on SF-295 CNS is 27.3%; in the assay on SF-539 CNS, 57.2%; with UACC-257 melanoma, 83%; in the assay with M14 melanoma, 83.1%.
In the case of `CN1CCN(c2nc(-c3cccnc3)nc3sc4c(c23)CCCCCC4)CC1`, the growth in the assay with DU-145 prostate is 98.9%; in the assay with K-562 leukemia, 13.6%; in the assay on MALME-3M melanoma, 106%; in the assay on MDA-MB-231 breast, 78.9%; in the assay on RXF 393 renal, 79.4%; in the assay with SF-268 CNS it was 80.3%. Moreover, the growth was 75.6% in the assay with SF-295 CNS, 93.3% in the assay with SF-539 CNS, 102% in the assay with UACC-257 melanoma and 101% in the assay on M14 melanoma.
With `COc1ccc(OC)c([N+](=O)[O-])c1C=O`, the growth is 116% with DU-145 prostate; 42.4% in the assay with K-562 leukemia; 108% in the assay with MALME-3M melanoma; 107% in the assay with MDA-MB-231 breast; 80.6% with RXF 393 renal; 109% with SF-268 CNS. Moreover, the growth with SF-295 CNS is 93.7%; in the assay on SF-539 CNS, 105%; in the assay on UACC-257 melanoma, 84.1%; in the assay with M14 melanoma, 108%.
Take `CNC(=S)Sc1ccc([N+](=O)[O-])cc1[N+](=O)[O-]`: the growth was 38.1% with DU-145 prostate; 7.74% (active) in the assay on K-562 leukemia; 87.1% in the assay with MALME-3M melanoma; 50.8% in the assay with MDA-MB-231 breast; 97.4% with RXF 393 renal; 94.2% with SF-268 CNS. In addition, the growth was 95.1% in the assay on SF-295 CNS, 25.9% in the assay with SF-539 CNS, 62.5% with UACC-257 melanoma and 24.3% in the assay with M14 melanoma.
In the case of `Cc1cc(OI)c(C(C)C)cc1-c1cc(C(C)C)c(OI)cc1C`, the growth with DU-145 prostate was 101%; in the assay with K-562 leukemia, 98.8%; in the assay on MALME-3M melanoma, 105%; in the assay on MDA-MB-231 breast, 104%; in the assay on RXF 393 renal, 101%; with SF-268 CNS, 96.8%. Also, the growth in the assay with SF-295 CNS was 101%; in the assay with SF-539 CNS, 94.3%; with UACC-257 melanoma, 101%; in the assay with M14 melanoma, 104%.
In the case of `COc1cc(-c2nc3ccccc3[nH]2)ccc1OCc1nnc(-c2ccc(Br)cc2)o1`, the growth in the assay with DU-145 prostate was 84.8%; in the assay with K-562 leukemia, 57.3%; in the assay on MALME-3M melanoma, 67.4%; in the assay with MDA-MB-231 breast, 76.2%; with RXF 393 renal it was 87%; in the assay with SF-268 CNS, 96.8%. Also, the growth in the assay on SF-295 CNS is 102%; in the assay with SF-539 CNS it was 110%; in the assay on UACC-257 melanoma it was 97%; with M14 melanoma it was 91.9%.
Consider `CC1(CO)CCCC12OCCO2` (stereo not given), for which the growth is 117% in the assay on DU-145 prostate; 100% with K-562 leukemia; 113% in the assay with MALME-3M melanoma; 104% in the assay on MDA-MB-231 breast; 100% in the assay with RXF 393 renal; 110% in the assay on SF-268 CNS. Further, the growth with SF-295 CNS was 82.3%; with SF-539 CNS it was 96.2%; in the assay on UACC-257 melanoma, 99.8%; in the assay with M14 melanoma, 106%.
Take `Cc1nc2scc(-c3ccc(Cl)cc3)n2c(=O)c1CCN1CCOCC1`: the growth is 115% with DU-145 prostate; 80.6% in the assay with K-562 leukemia; 100% in the assay with MALME-3M melanoma; 78.3% in the assay with MDA-MB-231 breast; 118% in the assay with RXF 393 renal; 102% in the assay on SF-268 CNS. The growth in the assay on SF-295 CNS is 70.7%; in the assay on SF-539 CNS, 100%; in the assay on UACC-257 melanoma it was 108%; in the assay with M14 melanoma it was 97.8%.
Regarding `COc1ccc(C(=O)/C=C/c2cc(-c3ccc4c(c3)OCO4)n[nH]2)cc1OC`, the growth in the assay with DU-145 prostate was 39.7%; with K-562 leukemia, 23.8%; in the assay with MALME-3M melanoma, 94.4%; in the assay on MDA-MB-231 breast, 58.3%; in the assay with RXF 393 renal, 38.6%; in the assay with SF-268 CNS, 45.4%. Further, the growth is 53.4% in the assay on SF-295 CNS, 42.2% with SF-539 CNS, 109% in the assay with UACC-257 melanoma and 91.6% in the assay with M14 melanoma.
As to `CCN(CC)c1ccc(/C=C/C2=[N+](C)c3ccccc3C2(C)C)c(C)c1`, the growth in the assay with DU-145 prostate was 20.3%; in the assay on K-562 leukemia, 6.13% (active); in the assay on MALME-3M melanoma, -33.4% (active); in the assay on MDA-MB-231 breast it was -1.06% (active); in the assay with RXF 393 renal, 29.5%; with SF-268 CNS, 22.7%. In addition, the growth is 4.27% (active) with SF-295 CNS, 18% with SF-539 CNS, -15.9% (active) in the assay on UACC-257 melanoma and 10.5% in the assay with M14 melanoma.
Take `Cc1cc(Cl)ccc1Nc1nc(C(F)(F)F)ccc1C(=O)N/N=C/c1ccccc1Cl`: the growth was 36.4% with DU-145 prostate; 56.3% with K-562 leukemia; 30% in the assay on MALME-3M melanoma; -15.5% (active) in the assay with MDA-MB-231 breast; 24.1% in the assay with RXF 393 renal; 31.1% in the assay with SF-268 CNS. In addition, the growth in the assay with SF-295 CNS was 8.72% (active); in the assay on SF-539 CNS it was 6.63% (active); in the assay with UACC-257 melanoma it was 6.87% (active); in the assay on M14 melanoma, 9.99% (active).

These data come from PubChem BioAssay (NCI).
